Most compounds without a hit are left out; they make up all but 8% or so of the library.
FBPA coupling cs: qHTS Assay for Inhibitors of Fructose-1,6-bisphosphate Aldolase from Giardia Lamblia: Coupling assay counterscreen. coupling enzyme system counterscreen, AmpLite Red fluorescence. activity change, negative = inhibition, % at 58.2 µM, hits read low. 0.67% of 290,000 active. AID 2472, 2010; in the data active means activity change below about -30%
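Final compound at 57.5 uM, incubated 10 min at RT with coupling enzyme reagent (glyceraldehyde-3-phosphate), then 20 min with substrate and AmpLite Red detection. Fluorescence read at 525/598 nm; tests interference with the coupling assay, not aldolase inhibition.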
RORg inh: qHTS for inhibitors of ROR gamma transcriptional activity | Nuclear receptor ROR-gamma (Mus musculus), P51450 | Drosophila S2 Gal4-RORgamma UAS-luciferase reporter, 20 h | Potency, µM (highest dose often 53.6 µM), without a hit: at the highest dose activity change, negative = inhibition, most hits filed as inhibitors | 5.4% of 310,000 active; further: potency means the concentration at half of the fitted maximal effect; nearly all actives have a fitted effect of over 60% in size
Target sequence (P51450 whole entry, looked up, the tested form may be a part): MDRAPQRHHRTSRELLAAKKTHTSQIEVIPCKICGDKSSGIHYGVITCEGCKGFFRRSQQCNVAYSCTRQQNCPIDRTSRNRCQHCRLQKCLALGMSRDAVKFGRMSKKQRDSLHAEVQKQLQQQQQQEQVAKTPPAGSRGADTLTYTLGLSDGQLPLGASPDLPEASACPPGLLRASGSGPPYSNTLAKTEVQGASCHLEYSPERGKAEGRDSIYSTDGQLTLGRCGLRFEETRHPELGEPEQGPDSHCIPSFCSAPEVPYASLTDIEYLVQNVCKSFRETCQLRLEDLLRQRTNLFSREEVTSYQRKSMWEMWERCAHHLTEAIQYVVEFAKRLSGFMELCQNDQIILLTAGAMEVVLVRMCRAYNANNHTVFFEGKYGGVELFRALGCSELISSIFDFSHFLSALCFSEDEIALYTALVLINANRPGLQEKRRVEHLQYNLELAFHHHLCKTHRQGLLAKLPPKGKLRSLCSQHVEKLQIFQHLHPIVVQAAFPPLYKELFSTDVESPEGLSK
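Schneider cells (Drosophila), stable Gal4 DBD–ROR gamma + UAS-luc; 1 hr cmpd preincubation; Cu2+ induction 700 uM final; 20 hr ambient; luminescence.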
TSHR antagonist: Antagonists of the Thyroid Stimulating Hormone Receptor: HTS campaign | Thyrotropin receptor (Homo sapiens), P16473 | TSHR-expressing cells, TSH-stimulated cAMP HTRF, 2 h; active compounds read low | activity change, negative = inhibition, % at 11.5 µM | 0.2% of 330,000 active;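 active means activity change below a set negative limit, meaning inhibition stronger than a set level, cut at about -70% in these data; inconclusive means activity change between two set negative limits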
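TSHR-expressing cells, 200/well, pre-treated with compound, then stimulated with EC80 TSH (4nM final) for 2 hours at 37 deg C. cAMP measured by competitive HTRF: anti-cAMP cryptate antibody in lysis buffer plus cAMP-d2, read after 30 minutes at room temperature.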
Gal4-VP16 FLuc: VP16 counterscreen qHTS for inhibitors of ROR gamma transcriptional activity; Drosophila S2 Gal4-VP16 UAS-luciferase, luminescence, 20 h; Potency, µM (series often up to 53.6 µM), without a hit: at the highest dose activity, negative = inhibition, hits mostly inhibitors; 3.5% of 310,000 active; AID 2546, 2010;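 further: Gal4-VP16 expression switched on by copper sulfate through the metallothionein promoter; potency means the concentration at half of the fitted maximal effect; nearly all actives have a fitted effect of over 50% in size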
ELG1 DNA repair: qHTS screen for small molecules that inhibit ELG1-dependent DNA repair in human embryonic kidney (HEK293T) cells expressing luciferase-tagged ELG1; HEK293T ELG1-luciferase reporter, luminescence, 16 h; DNA damage induced by 5-fluorouridine; AID 504467, 2011; Potency, µM (top dose mostly 46.1 µM), without a hit: at the highest dose activity change, negative = inhibition, actives largely listed as inhibitors; 2.3% of 330,000 active; further: potency means the concentration at half of the fitted maximal effect; nearly all actives have a fitted effect of over 55% in size
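Cells (2,000 per well) received 5-fluorouridine plus test compound or DMSO and were incubated 16 hr at 37 °C, 5% CO2. Luciferase activity was read by luminescence 30 min after ONE-Glo addition; signal suppression marked inhibition of damage-induced ELG1 function.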
Numbers without * were called inactive; ? = inconclusive; / = no result shown. Unless noted, the call rests on the fitted dose curve; in most records, active means well fitted curve in the direction sought with a large enough effect; inconclusive means small, poorly fitted or top-dose-only effect, or another doubt; inactive means no such curve, though single readings can be large; an effect the other way counts as inactive or inconclusive. On the % scale 0 is the no-effect control and ±100 the full control effect.

SMILES	FBPA coupling cs	RORg inh	TSHR antagonist	Gal4-VP16 FLuc	ELG1 DNA repair
CCOC(=O)[C@@H]1[C@H]2COc3cc(OC)ccc3[C@H]2N2C(=O)N(c3ccc(C(F)(F)F)cc3)C(=O)[C@]12C	/	/	?	/	23µM*
O=C(CNS(=O)(=O)c1c(Cl)cccc1Cl)N1CCCCCC1	3	17%	16	-3%	-3%
CC(C)c1nc(=S)n(-c2ccccc2)[nH]1	1	5.6µM*	14	?	19%
CC(C)Oc1ccc(CNC(=S)N/N=C/c2ccc([N+](=O)[O-])cc2)cc1	-1	2.5µM*	-1	3.2µM*	-17%
Cc1ccc(C2(c3noc(CN(C)Cc4cccnc4)n3)CCCC2)cc1	0	?	-8	13µM*	8%
Nc1cccnc1Sc1cccc(Cl)c1	3	1%	-5	-13%	20%
Cc1ccc2c(Cl)c(C)c(N3CCCCC3)nc2n1	3	4µM*	-2	?	12%
COCCN(CCOC)c1nc(-c2ccccc2)nc2ccccc12	1	?	15	-11%	26µM*
CCOC(=O)c1cc(-c2cc3ccccc3o2)nc2c1c(=O)[nH]c(=O)n2CCOC	1	-1%	-3	2%	-17%
COc1ccc(C2/C=C\CN(S(=O)(=O)c3ccc(C)cc3)C(Cc3ccccc3)C(=O)N2Cc2ccc(F)cc2)cc1 (stereo not given)	3	10µM*	/	-11%	/
Cc1cccc(NC(=O)NCc2cccnc2)c1C	/	-1%	-1	7%	-1%
COc1ccccc1NS(=O)(=O)c1cc(NC(=O)Cc2n[nH]c(=O)c3ccccc23)ccc1Cl	/	/	12	/	23µM*
CCOc1ccc2nc(N3C(=O)/C(=C/c4ccccc4)NC3=S)sc2c1	-1	1.3µM*	-7	1.1µM*	?
O=C(CSc1ccccc1)NNC(=O)c1ccccc1O	/	24%	-10	-6%	?
CC(=O)Nc1ccc(OC(=O)c2ccccc2O)cc1	1	-1%	/	22%	/
COc1cccc(C(=O)COC(=O)COc2c(C)cc(C)cc2C)c1	/	/	-6	/	7%
COC(=O)CCC(=O)OC1(C)C(=O)C2=CN(CC3CC3)C(c3ccc(OC)cc3)=CC2=C(Br)C1=O (stereo not given)	-32*	8%	-9	-2%	0%
COc1ccc(OC)c(NC(=O)C(=O)c2cn(CC(=O)N3CCCC3)c3ccccc23)c1	-1	34%	-3	-4%	12µM*
CSc1nnc(NC(=O)c2ccc3c(c2)OCO3)s1	-5	2.5µM*	-9	4.5µM*	?
Nc1cnccc1C(=O)O	-51*	-19%	-1	-3%	1%
CCCCNC(=O)N1CCN(c2ccnc3cc(Cl)ccc23)CC1	0	?	-5	?	21µM*
COCCn1c(SCC(=O)Nc2ccc(Cl)c(S(=O)(=O)N(C)C)c2)nc2ccccc21	-3	1%	2	-10%	18µM*
O=C(CSCc1ccccc1)NNC(=S)Nc1cccc(Cl)c1Cl	5	6.3µM*	-23	?	2%
O=C(NC(=S)N1CCOCC1)C12CC3CCC(CC(C3)C1)C2	4	4.5µM*	2	6.3µM*	5%
COc1ccc(CCNC(=O)c2ccc(CNS(=O)(=O)c3cccc(Cl)c3)cc2)cc1OC	10	27%	32	-3%	23µM*
SMILES	FBPA coupling cs	RORg inh	TSHR antagonist	Gal4-VP16 FLuc	ELG1 DNA repair
COc1cc([C@H]2c3[nH]c4ccccc4c3C[C@H]3C(=O)N4[C@@H](c5cc(OC)c(OC)c(OC)c5)c5[nH]c6ccccc6c5C[C@H]4C(=O)N23)cc(OC)c1OC	0	?	-2	10µM*	-13%
CCCN(CC1CC1)C(=S)NC(=O)c1cc(Br)ccc1Cl	/	/	25	/	-20%
Cc1csc2c(N3CCN(C(=S)Nc4ccc(C(F)(F)F)cc4)CC3)ncnc12	1	5%	-25	?	?
c1ccc(CNc2ccc3ccccc3n2)nc1	1	10µM*	11	?	?
COc1ccc(S(=O)(=O)NCCCC(=O)Nc2ccc(Sc3ccc(N)cc3)cc2)cc1	-3	15%	/	?	/
Cn1cccc1C(=O)N1CCC2(CCN(Cc3ccc(C#N)cc3)CC2)CC1	0	0%	/	0%	/
O=C(CN1CCN(c2ccccc2F)CC1)c1c[nH]c2ccc(F)cc12	3	22%	-1	-16%	0%
O=C(Nc1ccc(Nc2ccccc2)cc1)c1cc([N+](=O)[O-])ccc1Cl	-3	-13%	19	?	?
OC1c2ccccc2-c2nc3ccccc3cc21 (stereo not given)	-7	-36%	/	-28%	/
O=C(Nc1nc2ccccc2n1CCN1CCOCC1)c1ccc(Cn2cc([N+](=O)[O-])cn2)o1	-6	11µM*	-6	?	?
Cc1cccc(NS(=O)(=O)c2ccc(C)c(C(=O)NCC(c3ccco3)N3CCCCC3)c2)c1 (stereo not given)	/	/	-10	/	?
COc1ccc(OC)c(S(=O)(=O)N2CCC(C(=O)Nc3cccc(C)c3)CC2)c1	0	22%	2	0%	21µM*
C[C@@H]1C(=O)O[C@H]2C[C@@]34[C@H]5C[C@@H](C(C)(C)C)[C@]36[C@H](OC(=O)[C@H]6O)O[C@]4(C(=O)O5)[C@]21O	3	-1%	/	8%	/

Assay outcomes as filed in PubChem BioAssay.
